# Screening results deposited in PubChem BioAssay by several laboratories.
# hiPSC survival: hiPSC single-cell survival enhancement; ATPlite luminescence; 100% = ROCK inhibitor wells, 0% = DMSO; 360,000 tested, 0.044% active; survival enhancement, % at 20 µM; AID 602274; in the data active means survival enhancement above about 18%;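 further: cells exposed to compounds for 16 hours before the ATP read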
# ANO1 activ: activates or potentiates the mouse TMEM16A chloride channel; Q8BHY3; HEK293 TMEM16A/YFP-H148Q/I152L, iodide quench fluorescence; hits give low values; B-score at 10 µM; 340,000 tested, 0.3% active;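 active means fluorescence-ratio B-score plate-corrected deviation score at least 3 library SD below zero, with starting fluorescence score within 5 deviations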;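 further: channel opened by trigger with iodide after compound preincubation; score built on the fluorescence ratio of max minus min over baseline; more negative score means more quench and so TMEM16A activation or potentiation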
# ANO1 block: mouse TMEM16A channel inhibition, primary screen | HEK293 TMEM16A/YFP iodide influx fluorescence, ionomycin | 310,000 tested, 1.2% active | Q8BHY3 | normalized B-score (activity score, 25-100; higher = stronger inhibition) at 10 µM;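 active means ratio plate-corrected score three or more library SD toward inhibition, starting fluorescence score within five deviations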;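 further: score derived from kinetic fluorescence span divided by baseline fluorescence per well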
# DAGLB inh: diacylglycerol lipase beta (human) inhibition | 340,000 tested, 0.059% active | AID 504411 | Q8NCG7 | HEK293T DAGLB membrane lysate, EnzChek fluorogenic substrate | inhibition, % at 5.17 µM; in the data active means inhibition above about 34%;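 further: 0% = enzyme with vehicle and 100% = wells lacking enzyme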
# ABCB6 inh MLPCN: human ABCB6 transporter inhibition | Q9NP58 | K562-ABCB6 porphyrin accumulation, flow cytometry, 1 h; hits give low values | fluorescence ratio to DMSO, % at 10 µM | 360,000 tested, 0.19% active | AID 602162;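 active means fluorescence ratio to DMSO below 75%, the collection mean minus 3 SD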;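 further: signal is porphyrin accumulated inside mitochondria; 100% equals median channel fluorescence of DMSO control wells; lower ratio means ABCB6 inhibition with less porphyrin fluorescence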
# Target sequence (Q9NP58 whole entry, looked up): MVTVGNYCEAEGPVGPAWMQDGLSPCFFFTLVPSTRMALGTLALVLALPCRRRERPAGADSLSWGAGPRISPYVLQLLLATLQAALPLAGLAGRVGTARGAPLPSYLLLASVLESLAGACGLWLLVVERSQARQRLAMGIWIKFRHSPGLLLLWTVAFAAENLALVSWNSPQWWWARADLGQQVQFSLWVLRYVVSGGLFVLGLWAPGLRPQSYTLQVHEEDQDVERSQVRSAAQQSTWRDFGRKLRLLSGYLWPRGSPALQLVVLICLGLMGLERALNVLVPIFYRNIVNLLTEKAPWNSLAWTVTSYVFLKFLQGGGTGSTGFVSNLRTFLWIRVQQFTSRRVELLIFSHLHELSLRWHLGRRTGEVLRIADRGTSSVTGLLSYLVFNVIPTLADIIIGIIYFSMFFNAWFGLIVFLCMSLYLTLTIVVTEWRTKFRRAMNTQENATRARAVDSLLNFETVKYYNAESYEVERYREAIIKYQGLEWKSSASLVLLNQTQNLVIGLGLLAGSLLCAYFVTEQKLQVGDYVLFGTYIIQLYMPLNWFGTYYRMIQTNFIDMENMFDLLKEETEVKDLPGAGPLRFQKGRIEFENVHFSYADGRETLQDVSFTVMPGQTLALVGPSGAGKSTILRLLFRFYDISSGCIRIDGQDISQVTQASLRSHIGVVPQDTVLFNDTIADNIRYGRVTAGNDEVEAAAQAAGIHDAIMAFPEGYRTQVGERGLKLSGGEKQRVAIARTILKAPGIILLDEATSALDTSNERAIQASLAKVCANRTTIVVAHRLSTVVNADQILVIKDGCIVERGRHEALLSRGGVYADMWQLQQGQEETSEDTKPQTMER
# The depositor's hits bear a star; i = inactive; nt = not tested or not shown. Sampled rows, rich in hits. Any-hit rate of the full collection: about 1.5%.
SMILES,hiPSC survival,ANO1 activ,ANO1 block,DAGLB inh,ABCB6 inh MLPCN
O=C(Nc1ccccc1)Nc1ccc2nnsc2c1,0,i,100*,-3,98
O=C(Nc1ccc(Br)c(C(F)(F)F)c1)c1ccc(C(F)(F)F)cc1,-1,-13*,i,nt,97
Cc1cc(NC(=S)N(Cc2ccc(Br)cc2)Cc2ccc(C(=O)O)cc2)ccc1Cl,-1,i,25*,3,127
Cc1ccc(S(=O)(=O)N2[C@@H](c3cccc(Cl)c3)C(C(=O)O)=CC[C@H]2c2ccc(C(C)C)cc2)cc1,6,i,100*,10,108
COc1cc(OC)cc(C(=O)NCC(=O)NC(C)c2ccccc2)c1 (stereo unspecified),0,i,i,-2,97
CCOC(=O)/C(C(N)=NCC(C)C)=C(/O)c1ccccc1,-1,i,i,-2,95
CCOC(=O)N1CCC(Nc2c(OCC)c(=O)c2=O)CC1,1,i,i,0,101
C=CC(C)(C)c1c(O)c(CC=C(C)C)c(O)c2c(=O)c3ccc(O)c(O)c3oc12,-2,i,100*,19,101
C#CCOCCOCCOCCNc1nc(N2CCN(C(=O)CCCCCCCCCCNC(=O)[C@H](CCCN=C(N)N)n3cc(C[C@@H](C)CC)nn3)CC2)nc(N2CCN(C(=O)CCCCCCCCCCNC(=O)[C@@H]([C@H](C)CC)n3cc(CCCCCN)nn3)CC2)n1,nt,nt,25*,nt,nt
N=c1c2c(-c3ccccc3)c(-c3ccccc3)n(Cc3ccco3)c2ncn1Cc1ccccc1,1,i,100*,2,93
Cc1cc(C)n2nc(SCc3nnc(-c4ccccc4Br)o3)nc2n1,0,i,i,1,91
Cc1cc2nc(-c3ccccc3)c(Cc3ccccc3)n2c(C)c1Br,-2,nt,nt,nt,101
CCCCCCCCCCCCN1[C@@H](CC(=O)O)c2cc(C(F)(F)F)ccc2S1(=O)=O,-1,i,100*,11,93
CN(C(=O)COC(=O)COc1ccc2ccccc2c1)c1ccccc1,-1,nt,nt,-4,100
O=C(Nc1nc(=S)ss1)c1ccc(Cl)cc1Cl,0,i,100*,1,89
CCCCNc1nc(Cl)nc(Nc2ccc(C)cc2)n1,0,i,i,nt,94
CNC(=S)Nc1cccc([N+](=O)[O-])c1,-1,i,i,-1,101
Cc1ccc(C(=O)OCC(=O)N2CCC(c3ccccc3)=N2)cc1,-2,i,nt,-3,90
Cc1ccccc1-n1c2nc(=O)n(C)c(=O)c-2cc2ccccc21,3,i,100*,-1,99
CCCSc1cc(N2CCCC2)nc(-c2ccccc2)n1,-3,-26*,i,-2,101
COc1cc(N/C=C(\C(C)=O)c2ccccc2)cc(OC)c1,-4,-5.4*,i,-5,100
C/C(=C\c1cc2ccccc2o1)C1Nc2cccc3cccc(c23)N1,-2,-18*,nt,6,106
COc1ccc(C(=O)NNC2=C(C(=O)C(F)(F)F)CCC2)cc1,0,i,i,nt,97
COc1ccccc1C(=O)NC(=O)COC(=O)C1CC2CCCC(C1)C2=O (stereo unspecified),0,i,i,1,105
O=P(CCCCCCCCCP(=O)(c1ccccc1)c1ccccc1)(c1ccccc1)c1ccccc1,-1,i,100*,2,88
SMILES,hiPSC survival,ANO1 activ,ANO1 block,DAGLB inh,ABCB6 inh MLPCN
O=C(O)c1cc([N+](=O)[O-])ccc1Oc1ccccc1,4,i,nt,2,87
CC1CCCC(C)N1C(=C(Cl)Cl)C(=C1SCCS1)[N+](=O)[O-] (stereo unspecified),2,-15*,i,2,92
O=C(CCSc1nc(-c2ccco2)cc(C(F)(F)F)n1)NCc1ccccn1,0,-15*,i,0,98
O=c1[nH]ncn2cccc12,5,i,100*,0,101
O=C1C=C(N2CCN(c3ccccn3)CC2)C(=O)c2c(O)ccc(O)c21,-3,i,nt,12,120
Cc1cc(OCCCCN2C(=O)NC(C)(C)C2=O)ccc1[N+](=O)[O-],-3,i,25*,2,93
